Consider 105 compounds from PubChem BioAssay AID686978 (National Center for Advancing Translational Sciences (NCATS), 2013).

SMILES strings stand for the structures. Among all 420,000 compounds or so, about 64,000 (15%) were called active. Roughly 27% stayed inconclusive and do not appear here. Only a sample is shown. Where a call stands in place of a potency, no number is given. A number with no mark means an inactive call. Calls come from the whole dose curve; as a rule, active = well fitted inhibition curve with a large enough effect; inconclusive = small, poorly fitted or top-dose-only effect; inactive = flat fitted curve, though single readings scatter.
Potency is the fitted concentration of half-maximal effect.

The assay can be described thus: qHTS for Inhibitors of human tyrosyl-DNA phosphodiesterase 1 (TDP1): qHTS in cells in absence of CPT. Note: nearly all actives have a fitted effect of over 55% in size. The settings on record: DT40 Tdp1-/- hTDP1 cells, no CPT, ATP luminescence, 48 h; activity change, negative = growth inhibition: at 46.2 µM (top of the series). The method in brief:
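Luminescent ATP content (CellTiter-Glo) served as the growth readout. Knockout chicken DT40 cells expressing human TDP1 were exposed to compounds without camptothecin for a minimum 48 hr at 37 °C.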
In general terms: qHTS replaces the single test concentration by a dilution series.
For the compound `COc1ccc(-c2c(C)nn3c(N4CCC(C(=O)N5CCCCC5)CC4)cc(C)nc23)cc1OC`, the Potency result is “inactive”.
On the same count and under the same terms, the value for `CC[C@H](C)C(=O)N[C@H]1CCCN1C(=O)/C=C/c1ccccc1` was “inactive”.
The same measure, in the same setting: next, `CCOC(=O)N1CCN(C(=O)CSc2nc(=O)n3cccc(C)c3n2)CC1`: “inactive”; `COc1ccc(OCC(=O)NN2Cc3ccccc3C2=N)cc1`: “inactive”; `CCCCCOC(=O)c1ccc(N2C(=O)C3C4C=CC(C4)C3C2=O)cc1` (stereo not given): “inactive”.
Take `CC/C(=C(/c1ccccc1)c1ccc(OCC[N+](C)(C)C)cc1)c1ccccc1`: the Potency is 23.1 µM (active).
Same read-out and setting: the value for `Cc1ccccc1S(=O)(=O)NC(=O)C1(C)CCN1C(=O)C1(c2ccc(Cl)cc2)CC1` (stereo not given) was “inactive”.
In the case of `COc1ccc(-n2c(-c3ccc(Cl)cc3)n[nH]c2=S)c(OC)c1`, the Potency entry is “inactive”.
Still for that read-out and setting: the value for `CCCCC(=O)Nc1nnc(S(=O)(=O)N(C)Cc2ccco2)s1` was “inactive”; that for `Cc1onc(-c2c(Cl)cccc2Cl)c1C(=O)c1c[nH]c(C(=O)NC2CC2)c1` was “inactive”; that for `O=C(COC(=O)CC1CC2CCC1C2)NC(=O)NC1CCCC1` (stereo not given) was “inactive”.
For the compound `CCOc1ccccc1CNS(=O)(=O)c1cc(-c2cc(C)no2)ccc1C`, the Potency result was “inactive”.
Still for that read-out and setting: the value for `CC(C)C(C(=O)NCc1ccco1)N(CC1CCCO1)C(=O)CNS(=O)(=O)c1ccc(F)cc1` (stereo not given) was “inactive”.
On the same count and under the same terms, next, `CCCN(CCC)C(=S)Nc1cc(C(=O)OC)ccc1C(=O)OC`: 18.4 µM (active); `CCCNC(=O)CCC(=O)N1Cc2ccccc2Oc2ncccc21`: “inactive”; `O=C(Cc1ccc(Br)cc1)NCCN1CCOCC1`: “inactive”.
For `O=C(CSc1ccc([N+](=O)[O-])cn1)Nc1ccc(N2CCOCC2)cc1`, the Potency entry is “inactive”.
As for `O=C(CN1CCN(c2cccc(Cl)c2)CC1)Nc1ccc(S(=O)(=O)N2CCOCC2)cc1`, the Potency is 8.2 µM (active).
The same measure, in the same setting: the value for `CCCCn1c(=N)c(S(=O)(=O)c2ccccc2)cc2c(=O)n3cccc(C)c3nc21` was “inactive”; that for `O=C(NCCc1ccccn1)c1cc(C(=O)C2CCCCC2)c[nH]1` was “inactive”; that for `CC1(OC(=O)C2CCCC2)C(=O)C=C2C=C(c3ccc(C#N)cc3)OC=C2C1=O` (stereo not given) was “inactive”.
For `COC(=O)c1ccc(COc2ccc(/C=N/NC(=O)C(=O)Nc3ccc(OC)cc3)cc2OC)o1`, the Potency result is “inactive”.
Same read-out and setting: next, `CCCCCCNC(=O)CSc1nccn1Cc1ccccc1`: “inactive”.
For `CCCCCCSc1nsc(N)n1`, the Potency result is “inactive”.
The same measure, in the same setting: the value for `COc1ccc(-c2noc(CN(C)S(=O)(=O)c3ccc(C)cc3)n2)cc1` was 18.4 µM (active); that for `COc1ccc(C(=O)NCCNc2ccc([N+](=O)[O-])cn2)cc1` was “inactive”.
The same measure, in the same setting: next, `C[C@@H]1CC2=C(C(=O)OC(C)(C)O2)[C@@H](C2CC2)O1`: “inactive”.
Same read-out and setting: the value for `CCCc1nc2oc3c(=O)[nH]cnc3c2c2c1COC(C)(C)C2` was “inactive”; that for `CCOCCOCCC(C(=O)O)P(=O)(c1ccccc1)c1ccccc1` (stereo not given) was “inactive”.
For the compound `COc1ccc(N2CCN(C(=O)COc3ccc4c(C)cc(=O)oc4c3)CC2)cc1`, the Potency entry is “inactive”.
Same read-out and setting: the value for `COC(=O)C[C@H]1C[C@@H]2c3cc(N(C)C)ccc3O[C@@H]2[C@H](CO)O1` was “inactive”; that for `C(=N\N1CCN(c2ccccn2)CC1)/C1=C(N2CCOCC2)C(=C/c2ccccc2)/CC1` was 16.4 µM (active).
Still for that read-out and setting: next, `COc1cc(/C=C2/C(=O)NN(c3cccc(Cl)c3)C2=O)cc(Br)c1O`: “inactive”; `Cc1cc(C(=O)Nc2c(C)nn(Cc3ccccc3)c2C)on1`: “inactive”; `COC(=O)C1=C(C)Nc2ncnn2C1c1cccnc1` (stereo not given): “inactive”.
Same read-out and setting: the value for `COc1cc(-c2nc(S(=O)(=O)c3ccc(Cl)cc3)c(N(C)C)o2)cc(OC)c1OC` was “inactive”; that for `COc1ccccc1OCCNCC(O)COc1cccc2[nH]c3ccccc3c12` (stereo not given) was 16.4 µM (active).
For `COc1ccc2[nH]c(=S)cc(C)c2c1`, the Potency result is “inactive”.
On the same count and under the same terms, next, `C1=C(N2CCOCC2)/C(=C/c2nc3ccccc3[nH]2)CC1`: 23.1 µM (active).
On to `O=C(O)c1ccccc1C(=O)NC1=NN(c2ccccc2)CC1`, for which the Potency entry is “inactive”.
On to `CC(C)(O)C#Cc1ccc(C(=O)N2CCC(C(N)=O)(N3CCCCC3)CC2)cc1`, for which the Potency result was “inactive”.
Still for that read-out and setting: the value for `CN(C)c1nc(N)nc(Cn2nnc(-c3ccc(C(F)(F)F)cc3)n2)n1` was “inactive”; that for `CCn1ncc(C2=NOC(C(=O)N3CCN(c4ccccc4)CC3)C2)c1C` (stereo not given) was “inactive”; that for `Cc1c(C(=O)N/N=C/c2ccccc2)[nH]c2c([N+](=O)[O-])cccc12` was 0.92 µM (active).
The same measure, in the same setting: the value for `Cc1cc(=O)oc(C)c1C(=O)NC1CC(C)(C)NC(C)(C)C1` was “inactive”; that for `COCCN(Cc1cc2cc3c(cc2nc1Cl)OCO3)C(=O)c1cccc(C)c1` was 16.4 µM (active).
As for `CCCNc1c(N)c(=O)c1=O`, the Potency entry was “inactive”.
As for `CCCCC/C=C\C/C=C\CCCCCCCCCC(=O)O`, the activity change, negative = growth inhibition was 6.04% [at 4.12 µM].
On to `Fc1c(F)c(C(F)(F)F)c(F)c(F)c1N1CCN(c2ccc3nnc(C(F)(F)F)n3n2)CC1`, for which the Potency is 23.1 µM (active).
Still for that read-out and setting: the value for `CC(C)CCN1NC2(CCC(C)CC2)NC1=S` (stereo not given) was “inactive”.
Regarding `Cc1cc(C)c(NC(=O)CS(=O)CC(=O)Nc2cccnc2)c(C)c1` (stereo not given), the Potency result is “inactive”.
Consider `Cc1ccc2nc(-c3ccc(C)c(NC(=O)Cc4ccccc4)c3)oc2c1`, for which the Potency result was “inactive”.
Regarding `O=C(NCc1ccco1)c1cccn2c(=O)c3c4c(sc3nc12)CCCC4`, the Potency was 7.31 µM (active).
On the same count and under the same terms, the value for `Cc1nnc(SCC(=O)N2CCc3ccccc32)n1-c1ccccc1` was “inactive”; that for `O=C(CCC(=O)n1ncc2ccccc21)NCc1ccccc1Cl` was “inactive”.
With `C=CCn1cc(-c2cccc(C(F)(F)F)c2)cc(C#N)c1=O`, the Potency result is “inactive”.
Same read-out and setting: next, `NC(=O)C[n+]1cccc(C(N)=O)c1`: “inactive”; `CCc1cc(Br)ccc1NC(=O)C1CCCO1` (stereo not given): “inactive”.
The same measure, in the same setting: the value for `O=C(NCC(=O)N1CCCC(C(F)(F)F)C1)c1ccccc1F` (stereo not given) was “inactive”; that for `CCCN(CCC)CCCNC(=O)Cn1cc2c(n1)-c1c(oc(C(=O)N3CCCC3)c1C)CC2` was “inactive”; that for `COc1ccc2[nH]cc(CCNc3ncnc4ccc(-c5ccccc5CN(C)C)cc34)c2c1` was “inactive”.
Take `CCCCN(C)CCC(=O)Nc1ccc(Cl)cc1`: the Potency result was “inactive”.
For the compound `O=C(/C=C/c1ccc(Cl)cc1)NCCCn1ccnc1`, the Potency result was “inactive”.
Still for that read-out and setting: next, `CC(=O)c1cc(C#N)c(N2CCCCC2)nc1C`: “inactive”.
Still for that read-out and setting: the value for `CCOc1cc2[nH]c(=O)n(Cc3ccc(C(=O)NCCCN4CCCC4=O)cc3)c(=O)c2cc1OCC` was “inactive”; that for `CC(C)(C)OC(=O)N(Cc1ccccc1)Cc1ccc(OCc2cccc(NC(=O)c3ccccc3)c2)cc1` was 18.4 µM (active); that for `COc1ccc(-c2cn3c(C)c(C(=O)Nc4cc(C)cc(C)c4)sc3n2)cc1` was 16.4 µM (active).
Same read-out and setting: the value for `O=C1CN(C(=O)Nc2ccccc2C(F)(F)F)C(c2ccccc2)c2c(sc3c2CCCC3)N1` (stereo not given) was 18.4 µM (active); that for `CSc1nnc(SCc2nc3sc(C(=O)O)c(C)c3c(=O)[nH]2)s1` was “inactive”; that for `FC(F)(F)Oc1ccc(-c2cn3cccnc3n2)cc1` was “inactive”.
As for `CCC(=O)N(Cc1cc2cc(OC)ccc2[nH]c1=O)c1ccccc1C`, the Potency result is “inactive”.
For the compound `CCc1nnc(NC(=O)c2cccc(S(=O)(=O)N(C)c3ccc(OC)cc3)c2)s1`, the Potency result is “inactive”.
Turning to `O=C(CN1CCC(NC(=O)C2CC2)CC1)Nc1ccccc1[N+](=O)[O-]`, the Potency result is “inactive”.
On the same count and under the same terms, next, `COc1ccc(CC(=O)Nc2nnc3n2CCS3)cc1OC`: “inactive”; `CSc1nnc(NC(=O)c2nc(S(=O)(=O)Cc3ccc(C)cc3)ncc2Cl)s1`: 4.11 µM (active).
As for `Cc1cc(C(=O)Nc2nnc(C3CC3)s2)c(C)s1`, the Potency result is “inactive”.
As to `CCS(=O)(=O)N(C)[C@@H]1c2cc(C#N)ccc2OC(C)(C)[C@H]1O`, the Potency entry was “inactive”.
On the same count and under the same terms, the value for `COC(=O)c1ccc(C)c(NC(=O)Cn2c(C)csc2=O)c1` was “inactive”.
On to `Cc1ccc(NC(=O)NC(=O)CSc2nnc(-c3ccc(OC(F)F)cc3)n2N)c(C)c1`, for which the Potency entry is “inactive”.
Still for that read-out and setting: next, `Cc1ccc2c(c1)C1CN(C)CCC1N2C(=O)c1ccccc1NS(=O)(=O)c1ccc(F)cc1C` (stereo not given): “inactive”; `CCC(=O)Nc1cccc(NC(=O)CSc2nnnn2C2CCCC2)c1`: “inactive”; `O=C(c1cc(-c2ccc(Cl)s2)nc2ccccc12)N1CCOCC1`: “inactive”.
Still for that read-out and setting: next, `O=C(CCC(=O)N1CCN(S(=O)(=O)c2ccccc2)CC1)NC1CCCc2ccccc21` (stereo not given): “inactive”; `COc1cccc(/C=N\Nc2nncc(-c3ccccc3)n2)c1`: “inactive”.
On the same count and under the same terms, next, `CC1(C(=O)NS(=O)(=O)c2cccc(F)c2)CCN1C(=O)c1cccc2ccccc12` (stereo not given): “inactive”.
For `COc1ccccc1Cc1c(-c2ccc(Cl)cc2)nc2c3ccccc3ccn12`, the Potency is 20.6 µM (active).
Turning to `CC(=O)C1=CCC(c2ccccc2)N(S(=O)(=O)c2ccc(C)cc2)C1` (stereo not given), the Potency is 23.1 µM (active).
Take `Cc1cccc(Nc2nnc(SCC(=O)c3c(N)n(C4CC4)c(=O)[nH]c3=O)s2)c1C`: the Potency was 11.6 µM (active).
On the same count and under the same terms, the value for `Cc1ccc(S(=O)(=O)N2CCC(Oc3ccc(-n4cnnn4)cc3)CC2)cc1` was “inactive”; that for `Cn1cccc1C(=O)N1CCc2ccccc2C1` was “inactive”; that for `C[C@H]1CN([C@@H](C)CO)C(=O)c2cc(-c3ccccc3F)cnc2O[C@H]1CN(C)C(=O)C1CCOCC1` was “inactive”.
Still for that read-out and setting: the value for `COc1cc(NC(=O)C2CCN(c3cnccn3)CC2)cc(OC)c1` was “inactive”; that for `CCC(C(=O)N1CCOCC1)n1c(C(=O)OC)cc2occc21` (stereo not given) was “inactive”.
The same measure, in the same setting: next, `CC(=O)c1nn(-c2ccc(OC(F)(F)F)cc2)nc1Nc1ccccc1`: “inactive”; `CCN(CC)C(=O)CN(c1cccc([N+](=O)[O-])c1)S(=O)(=O)c1ccccc1`: “inactive”.
On to `Cc1cccc(CCNC(=O)Cn2ncc3c([nH]c4ccc(C)cc43)c2=O)c1`, for which the Potency result was “inactive”.
Still for that read-out and setting: the value for `CCSCc1nc(N)nc(NCCc2ccccc2)n1` was “inactive”.
On the same count and under the same terms, next, `O=c1c2cc(-c3ccccc3)sc2nc2n1N=C(c1cccs1)CS2`: 23.1 µM (active).
For the compound `CCCNC(=O)c1cc(C2CCCCN2C(=O)OC)on1` (stereo not given), the Potency result was “inactive”.
On the same count and under the same terms, next, `COc1ccc(C#Cc2c(-c3ccc(OC)cc3)oc3ccc(-c4ccc5c(c4)OCO5)cc23)cc1`: “inactive”; `CC(C)c1ccc(OCC(O)Cn2cnc3ccccc32)cc1` (stereo not given): 14.6 µM (active).
The same measure, in the same setting: next, `Cc1cc(N=CC2=C(O)CCCC2=O)no1`: “inactive”; `CCNc1nc(-c2cc3ccccc3o2)cs1`: “inactive”.
Consider `COc1ccc(CN2CC(C(=O)NC3CCCCC3)CC2=O)cc1` (stereo not given), for which the Potency result is “inactive”.
The same measure, in the same setting: the value for `O=C(Nc1nnc(CCc2ccccc2)s1)C1CCCO1` (stereo not given) was “inactive”.
